The results in this text go back to PMC7819943, “Rice protein-binding microarrays: a tool to detect cis-acting elements near promoter regions in rice”.

The full ranking holds about 39,000 sequences; the median of “fluorescence intensity (a.u.)” is about 4,300, and the highest 2% start at about 39,000. Many of the other results were omitted from the sample, so the highest values are more common in it than they were.

This assay addresses T1, OsSMF1 (Oryza sativa, UniProt Q6ZLB0 1-436).
T1 sequence: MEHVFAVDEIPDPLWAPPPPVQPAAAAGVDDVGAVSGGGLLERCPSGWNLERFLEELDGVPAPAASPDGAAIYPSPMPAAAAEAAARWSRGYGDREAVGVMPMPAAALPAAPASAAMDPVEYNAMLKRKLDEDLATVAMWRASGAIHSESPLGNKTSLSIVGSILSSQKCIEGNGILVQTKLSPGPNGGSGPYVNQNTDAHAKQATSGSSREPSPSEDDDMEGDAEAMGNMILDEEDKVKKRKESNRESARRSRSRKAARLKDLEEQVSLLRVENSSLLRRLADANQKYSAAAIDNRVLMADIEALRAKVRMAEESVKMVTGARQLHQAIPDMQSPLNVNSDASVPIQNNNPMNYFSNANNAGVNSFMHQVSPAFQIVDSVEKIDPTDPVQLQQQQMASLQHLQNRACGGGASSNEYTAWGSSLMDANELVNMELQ
The assay is described as follows: protein-binding microarray (RPBM); PBS, 2% BSA, 51.3 ng/ul salmon testes DNA, 50 uM zinc acetate, 200 nM TF, 25 C, 1 h; high values mean tight binding. Particulars: protein: recombinant; tags: N-terminal polyhistidine and DsRed monomer fusion (pET32a); chain copies: 2; label: CyDye5-dUTP incorporated in the synthesized complementary strand; 3' TTTTT single-stranded linker to array surface; dsDNA, one strand shown. In outline:
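Binding signal here means per-feature fluorescence intensity in arbitrary units. The values were read on an Axon 4000B scanner after a custom Agilent array, double-stranded by primer extension with Cy5-dUTP, was incubated with 200 nM protein at 25 °C for 1 h in PBS with 2% BSA, salmon testes DNA and 50 µM zinc acetate, then washed. The proteins were transcription factors with an N-terminal polyhistidine tag and DsRed, expressed in E. coli BL21-CodonPlus and purified on Ni–NTA.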
Regarding “TGGTAGGGAAGCAGGTGGAAGGAGGACAGGAAGGCCCAATCGGAGTCACCTAGTGCAG”, the binding signal is 34000 fluorescence intensity (a.u.). Turning to “CCAGTTTTGTCCACGTGGCAGCTGACTCACGGTGGGACCCCGGAGTCACCTAGTGCAG”, the binding signal is 29200 fluorescence intensity (a.u.).

As to “GTGTTTTGACGCATGCATGCCGTTGGTCATCAGTTAATCACGGAGTCACCTAGTGCAG”, the binding signal is 3480 fluorescence intensity (a.u.). For “AGATCACACACAACACGCACATCACGAACCGGACCAAACCCGGAGTCACCTAGTGCAG” the value was 3660 fluorescence intensity (a.u.); for “AAATTTAAGAATTTTCGGATGCACTTAAAGAAGGACAAGTCGGAGTCACCTAGTGCAG”, 11000 fluorescence intensity (a.u.). Turning to “AATTGCTATGGTTACACCCGGCCGAAGCAAAGTCACCACTCGGAGTCACCTAGTGCAG”, the binding signal is 3520 fluorescence intensity (a.u.).

Consider “GAGAGGACGAAGGGAAAGAGAGAGATGGTGATGACGTGGCCGGAGTCACCTAGTGCAG”, for which the binding signal was 31600 fluorescence intensity (a.u.).

With “TATGTATGATCTCTTCCTGTAACATTTTCATCATCTAACCCGGAGTCACCTAGTGCAG”, the binding signal is 3480 fluorescence intensity (a.u.). Regarding “ATTGTACACAACAAATTGAAATTTTCAATTCAACTTTTAACGGAGTCACCTAGTGCAG”, the binding signal was 43200 fluorescence intensity (a.u.). For the sequence “ACCAAAATTCTCATATCTCTCAACTAAACAAAACTCTTAACGGAGTCACCTAGTGCAG”, the binding signal was 3300 fluorescence intensity (a.u.). To “CCCACATGTCGGTCCAATTCTCCCTCCAGCCACTCCCGACCGGAGTCACCTAGTGCAG” belongs 3220 fluorescence intensity (a.u.). To “TGTAAACATCCCATACTGGCTCTTACGCAAAACTTTCACCCGGAGTCACCTAGTGCAG” belongs 54100 fluorescence intensity (a.u.); to “TAACATAGTTGATATTGTTTAATGTCATGACAAAGAATGACGGAGTCACCTAGTGCAG”, 3580 fluorescence intensity (a.u.); to “TCTACTCCTAAATCCACATCATCTTTAGCAAAAGCAACAACGGAGTCACCTAGTGCAG”, 4670 fluorescence intensity (a.u.). For “CACCTGCAGCTGCCACGTCAGAGCCACGTCGGATTCCAACCGGAGTCACCTAGTGCAG” the value was 40800 fluorescence intensity (a.u.).

With “GACTTGATTACCACGCGTATACTATATAGGACAAAATTGCCGGAGTCACCTAGTGCAG”, the binding signal was 3190 fluorescence intensity (a.u.). To “CCCTTCGTCGACACGCACCCCTGACCTCATATTTTCGCTTCGGAGTCACCTAGTGCAG” belongs 5650 fluorescence intensity (a.u.). “CTATGACGGGTCGAAAACGGAACCCGTCAAAGATGAGTTACGGAGTCACCTAGTGCAG”: the binding signal was 18300 fluorescence intensity (a.u.). To “GGCGGAGAGGGTATGGACAACAGCGCCGAGGTGGCGTGGCCGGAGTCACCTAGTGCAG” belongs 5480 fluorescence intensity (a.u.).

For the sequence “ATAAATTTGGACGCATCCCAAAATTCGGCAAACATATGACCGGAGTCACCTAGTGCAG”, the binding signal is 39200 fluorescence intensity (a.u.). As to “GATATAATTGCCACGTAAGCGCCACGTCAATGCCACGTGCCGGAGTCACCTAGTGCAG”, the binding signal is 52100 fluorescence intensity (a.u.). Regarding “TCCGTTCTGTTTATGAATAACGGTCGAAAACGTAATAACCCGGAGTCACCTAGTGCAG”, the binding signal was 46300 fluorescence intensity (a.u.).

As to “ATTTAACTGCATAGAAGTGTATAAGTAAAATAATTTATTCCGGAGTCACCTAGTGCAG”, the binding signal was 4320 fluorescence intensity (a.u.).
